Experimental data: PubChem BioAssay (Tox21)
Several values for one entry are separate records, joined by “and”; a condition that tells them apart may be missing. Equal entries are not always repeated. Results filed as inconclusive are left out. A call without a number means that no potency is given here. Some structures have more than one record in an assay (separate samples or runs), and their calls can disagree. Activity calls are given as the source filed them. Calls come from the whole dose curve; as a rule, active = well fitted cell-killing curve with a large enough effect in the repeat runs; inconclusive = weak or mixed curves, or effect the other way; inactive = no such curve, though single readings can be large or run the other way.

Assay: qHTS assay to identify small molecule antagonists of the retinoid-related orphan receptor gamma (ROR-gamma) signaling pathway - cell viability counter screen (AID 1159520); note: nearly all actives have a fitted effect of over 50% in size
Conditions: Tet-on RORgamma CHO cells viability, ATP luminescence, 16 h; series mostly up to 92.4 µM; activity, negative = cytotoxicity: at the top concentration
Text: U.S. Tox21 Program National Center for Advancing Translational Sciences [NCATS] NIH Chemical Genomics Center [NCGC] U.S. Environmental Protection Agency [EPA] National Institutes of Environmental Health Sciences [NIEHS] National Toxicology Program [NTP] U.S. Food and Drug Administration [FDA] Tox21 Assay Overview: Nuclear steroid hormone receptors are involved in many biological processes including inflammatory responses, cell proliferation, and apoptosis. Environmental factors or compounds disrupting these nuclear receptor pathways and gene expression may promote susceptibility to immunotoxicants and autoimmune diseases. One important group of these expression factors are the retinoid-related orphan receptors. To assess compounds that may interfere with the retinoid-related orphan receptor gamma (ROR-gamma) transcription factor, a cell-based luciferase assay was used. The CHO cell-based assay utilizes a TET-inducible ROR expression factor and ROR response element-LUC reporter gene. Reporter gene activity was induced using Doxycycline Hyclate and measured after 16 hr incubation. Tet-on ROR gamma CHO cells were used to screen against the Tox21 10K compound library for cytotoxicity by measuring the viability of the cells based on the quantitation of the ATP.
Tox21 Assay Protocol Summary: Tet-on ROR gamma CHO cells were dispensed at 1,000 cells in 4 uL of culture medium per well into white wall/solid bottom 1536-well plates using a Multidrop Combi (Thermo Scientific, Waltham, MA) dispenser. Following incubation at 37 C and 5% CO2 for 4 hr, 23 nL of compounds dissolved in DMSO, positive controls or DMSO only were transferred by a Pintool station (Kalypsys, San Diego, CA) and after 2 hr incubation at 37 C, one ul of 1 uM (final concentration) of Doxycycline Hyclate was added to all the wells by using a Flying Reagent Dispenser (FRD) (Aurora Discovery, San Diego, CA). After 16 hr incubation at 37 C and 5% CO2, 5 uL of CellTiter-Glo reagent (Promega Corporation, Madison, WI) was added to each assay plate using FRD. After 30 min incubation at room temperature, luminescence was quantified on a ViewLux plate reader (Perkin Elmer, Waltham, MA).
Potency is the fitted concentration of half-maximal effect.

Compound	Potency	activity, negative = cytotoxicity
c1ccncc1	inactive	–
COc1cccc2c1C(=O)c1c(O)c3c(c(O)c1C2=O)C[C@@](O)(C(=O)CO)C[C@@H]3O[C@H]1C[C@H](N)[C@H](O)[C@H](C)O1	inactive and 26.6 µM (active)	–
O=C1c2cccc(O)c2C(=O)c2c(O)cccc21	–	-2.1% [at 42.5 µM] (inactive)
CC(C)=CCCC(C)CCO (stereo not given)	inactive	–
c1cc(-c2ccncc2)ccn1	inactive	–
Cc1cccc(C(=O)O)c1	inactive	–
c1ccc2sc(SSN3CCOCC3)nc2c1	27.3 µM (active)	–
O=c1oc(=O)c2cc3c(=O)oc(=O)c3cc12	inactive	–
c1cc(N(CC2CO2)CC2CO2)ccc1OCC1CO1 (stereo not given)	inactive	–
CCCCCCCCCCCO	inactive	–
COC(=O)Nc1nc2ccc(S(=O)c3ccccc3)cc2[nH]1 (stereo not given)	–	-8.38% (inactive)
CN1C(C(=O)Nc2ccccn2)=C(O)c2ccccc2S1(=O)=O	inactive	–
CCCCOCCOCCOCCO	inactive	–
Cc1c(C(N)=O)cc([N+](=O)[O-])cc1[N+](=O)[O-]	inactive	–
CCOCCOCCO	inactive	–
COC(=O)C1=C(C)NC(C)=C(C(=O)OCCN(C)Cc2ccccc2)C1c1cccc([N+](=O)[O-])c1 (stereo not given)	60.8 µM (active)	–
Cc1cccc(N(C)C(=S)Oc2ccc3ccccc3c2)c1	–	-6.89% [at 42.5 µM] (inactive)
O=C=Nc1ccc(Cc2ccc(N=C=O)cc2)cc1	inactive	–
Clc1nc(Cl)c(Cl)c(Cl)c1Cl	inactive	–
OC(CCl)CCl	inactive	–

Compound	Potency	activity, negative = cytotoxicity
c1ccc2c(c1)c1cccc3ccc4cccc2c4c31	inactive	–
COc1ccc(C(=O)CC(=O)c2ccc(C(C)(C)C)cc2)cc1	inactive	–
Nc1ccccc1N	inactive	–
Nc1ncnc2nc[nH]c12	inactive	–
C=C(C)C1CC=C(C)CC1 (stereo not given)	inactive	–
COc1ccc(OC)c(C(O)CNC(=O)CN)c1 (stereo not given)	inactive	–
NC=O	inactive	–
OC[C@H]1O[C@@H]2O[C@H]3[C@H](O)[C@@H](O)[C@@H](O[C@H]4[C@H](O)[C@@H](O)[C@@H](O[C@H]5[C@H](O)[C@@H](O)[C@@H](O[C@H]6[C@H](O)[C@@H](O)[C@@H](O[C@H]7[C@H](O)[C@@H](O)[C@@H](O[C@H]8[C@H](O)[C@@H](O)[C@@H](O[C@H]1[C@H](O)[C@H]2O)O[C@@H]8CO)O[C@@H]7CO)O[C@@H]6CO)O[C@@H]5CO)O[C@@H]4CO)O[C@@H]3CO	inactive	–
Cc1cc2nc3c(=O)[nH]c(=O)nc-3n(C[C@H](O)[C@H](O)[C@H](O)CO)c2cc1C	inactive	–
C[C@]12CCC(=O)C=C1CC[C@@H]1[C@@H]2C(=O)C[C@@]2(C)[C@H]1CC[C@]2(O)C(=O)CO	inactive	–
CC(C)CC(C)(O)C#CC(C)(O)CC(C)C (stereo not given)	inactive	–
CC(C)OC(=O)C(C)(C)Oc1ccc(C(=O)c2ccc(Cl)cc2)cc1	inactive	–
Cc1ncc[nH]1	inactive	–
Cc1ccc(C(=O)c2cc(O)c(O)c([N+](=O)[O-])c2)cc1	inactive	–
COC(C)COC(C)COC(C)CO (stereo not given)	inactive	–
CC(=O)c1ccccn1	inactive	–
c1ccc(Nc2ccccc2)cc1	54.4 µM (active) and inactive	–
CC(=O)C1(C)CC2=C(CCCC2(C)C)CC1C (stereo not given)	inactive	–
CCC(C)(O)CCCC(C)C (stereo not given)	inactive	–
c1ccc2c(c1)Oc1ccccc1S2	inactive	–
